# From PubChem
# The list is not random: actives were taken first. Their share in the collection is about 7%.
# PLK1 PBD block = inhibitors of human PLK1 polo-box domain binding; P53350; Plk1 PBD binding of FITC phosphopeptide, fluorescence polarization; Potency, µM, usual class: inhibitors; hit rate 2.8% among 360,000; AID 720504; also: series mostly up to about 57 µM; nearly all actives have a fitted effect of over 65% in size
# KAT2A inh = GCN5L2 (KAT2A) acetyltransferase inhibition | GCN5L2 HAT assay, ThioGlo1 CoA-SH fluorescence | hit rate 0.21% among 390,000 | Potency, µM (titrated, usually from 58.9 µM), most hits filed as inhibitors | AID 504327
#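 Fluorescence readout, Ex340nm/Em540nm: ThioGlo1 (50uM final) reacts with free CoA thiol released as 20nM GCN5L2 acetylates H3(1-25) peptide (75uM) using acetyl-CoA (70uM). Compound and enzyme sat 15 min beforehand; 20 min room-temperature reaction.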
# BAZ2B block = blocks human BAZ2B | Q9UIF8 | Potency, µM (highest dose often 114 µM), most hits filed as inhibitors | AlphaScreen BAZ2B-H3K14Ac peptide displacement | hit rate 4.4% among 360,000; also: nearly all actives have a fitted effect of over 60% in size
#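 AlphaScreen displacement of biotin-H3(5-23)K14Ac peptide (50 nM final) from BAZ2B (50 nM final) in PBS pH 7.4, 0.01% Tween-20; complex preformed 30 min RT, then compounds (top 110 uM) 30 min RT, beads 20 min dark.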
# HP1b binding inh = inhibitors of HP1-beta chromodomain binding to methylated histone tails | P83916 | AlphaScreen HP1-beta / biotin-H3K9me3 peptide binding | Potency, µM (series often up to 114 µM), actives largely listed as inhibitors | hit rate 0.56% among 390,000 | AID 540317; also: nearly all actives have a fitted effect of over 70% in size
# Target sequence (P83916 whole entry, looked up): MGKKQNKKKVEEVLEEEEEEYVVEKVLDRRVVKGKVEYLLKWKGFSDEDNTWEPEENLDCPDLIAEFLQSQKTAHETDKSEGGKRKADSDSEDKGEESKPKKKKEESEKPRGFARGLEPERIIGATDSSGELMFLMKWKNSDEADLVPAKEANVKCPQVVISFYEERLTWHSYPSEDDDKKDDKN
#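 HP1-beta protein (50 nM final) preincubated 30 min at room temperature with biotinylated H3(1-18)K9me3 peptide (50 nM) in PBS pH 7.4, 0.01% Tween-20, then compound added for 30 min. AlphaScreen streptavidin donor/nickel chelate acceptor beads (10 ug/mL final), 30 min dark, luminescence read.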
# JMJD2A Tudor = blocks the human JMJD2A Tudor domain; O75164; AlphaScreen JMJD2A-Tudor / H3K4me3 peptide binding; Potency, µM (doses to about 114 µM), actives largely listed as inhibitors; hit rate 4.4% among 390,000; AID 504339; also: nearly all actives have a fitted effect of over 50% in size
# PI5P4Ka inh = PI5P4K alpha (human) kinase inhibition; P48426; PI5P4Kalpha enzyme, ADP-Glo luminescence, 60 min; stronger effect = lower value; max response, %; hit rate 1.2% among 330,000; active = max response of -50% or lower; inconclusive = between -30% and -50%; inactive = -30% or higher; also: value at the top dose of about 77 µM
# Target sequence (P48426 whole entry, looked up): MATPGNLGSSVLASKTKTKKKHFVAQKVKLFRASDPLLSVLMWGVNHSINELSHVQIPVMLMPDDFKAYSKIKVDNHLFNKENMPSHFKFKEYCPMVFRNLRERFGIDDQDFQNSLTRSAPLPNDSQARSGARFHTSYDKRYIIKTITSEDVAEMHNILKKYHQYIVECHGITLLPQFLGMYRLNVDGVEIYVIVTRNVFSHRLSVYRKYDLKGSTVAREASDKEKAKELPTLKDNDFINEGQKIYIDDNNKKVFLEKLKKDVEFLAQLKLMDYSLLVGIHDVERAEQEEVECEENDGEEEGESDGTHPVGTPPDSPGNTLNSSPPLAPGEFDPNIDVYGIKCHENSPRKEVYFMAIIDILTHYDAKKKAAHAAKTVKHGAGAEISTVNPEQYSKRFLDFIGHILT
#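 Compounds were pin-transferred onto PI5P4Kalpha and substrate in HEPES pH 7.4 buffer with EGTA, CHAPS and 5% DMSO. ATP (5 microM final) started the reaction, which ran 60 minutes at room temperature before ADP-Glo detection.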
# Hits are given with their value; n = inactive; u = inconclusive; x = no result given; ! = repeats disagree; [ ] = dose if it differs, or a comment. Unless noted, calls follow the shape of the dose curve; as a rule, active = well fitted curve in the direction sought with a large enough effect; inconclusive = small, poorly fitted or top-dose-only effect, or another doubt; inactive = no such curve, though single readings can be large; an effect the other way counts as inactive or inconclusive.
SMILES,PLK1 PBD block,KAT2A inh,BAZ2B block,HP1b binding inh,JMJD2A Tudor,PI5P4Ka inh
COc1ccc(C(=O)C2CCCN(Cc3cc(C)c(O)c(C)c3)C2)c(OC)c1 (centres undefined),n,n,n,n,n,n
Nc1ccc(N=Nc2ccccc2)c2cccnc12,n,n,7.9µM,16µM,32µM,n
N[C@H](C(=O)O)C1[C@H](C(=O)O)[C@H]1C(=O)O (some centres undefined),x,n[0.501 µM],x,x,x,x
CCn1c2ccccc2c2cc(CN3CCN(C(=O)c4ccco4)CC3)ccc21,n,n,u,u,35.5µM,n
Cc1ccc(NC(=O)CSc2nnc(-c3ccco3)c(-c3ccco3)n2)cc1,27µM,u,32µM,u,56µM,-75
COc1cccc(C(=O)NNC(=O)c2ccccc2)c1,n,n,n,n,n,n
c1ccc(-c2oc3ncnc(NCCCn4ccnc4)c3c2-c2ccccc2)cc1,n,n,25µM,u,56µM,x
CCOC(=O)c1c(S(=O)(=O)NCC(=O)N2CCN(c3cccc(OC)c3)CC2)c(C)n(C)c1C,n,n,u,n,n,n
CC(=O)Nc1ccc(CN2CCCCCCC2)cc1,n,n,u,u,3.2µM,x
CCCNC(=O)c1cnn2c(C(F)F)cc(-c3ccccc3)nc12,x,n,n,n,n,x
CCOc1ccc(NC(=O)C(=O)N/N=C\c2ccc(CNS(=O)(=O)c3ccccc3)o2)cc1,n,n,n,n,n,n
CCOC(=O)c1[nH]c(C)c(C(=O)OC)c1C,n,n,n,n,n,n
COc1cc(OC)c(OC)cc1CN1CCN(C(=O)CC(C)C)CC1,n,u,u,u,1.58µM,n
c1cc(-c2nnc(-c3ccncc3)o2)ccn1,n,n,n,n,n,n
COc1ccc2c(c1)c1c(c(=O)n(-c3cccc(Cl)c3)c(=O)n1C)n2C,x,n,n,n,n,x
COC(=O)C1=C(C(=O)OC)C(c2ccccc2O)c2sc(=O)[nH]c2S1 (centres undefined),4.2µM,n,u,n,n,n
CCn1c(-c2nn(C)c(C)c2Cl)n[nH]c1=S,n,n,n,n,u,n
CC(C)NC(=O)c1ccccc1NC(=O)C1COc2ccccc2O1 (centres undefined),27µM,n,n,n,50µM,n
N#CCC(=O)N/N=C/c1coc2ccccc2c1=O,n,n,n,n,n,-86
C/C(=N\Nc1ccc(C(F)(F)F)cc1[N+](=O)[O-])C(C)C,n,n,10µM,40µM,u,n
Cc1ccc(S(=O)(=O)N2CCC(C(=O)Nc3ccccc3N3CCCC3)CC2)cc1C,n,n,u,n,n,n
COc1ccc(C(=O)N/C(=C\c2cn(C)c3ccccc23)C(=O)N2CCN(C)CC2)cc1,n,n,n,n,n,n
COc1cccc(CNS(=O)(=O)c2cc(CN3C(=O)c4cccnc4C3=O)ccc2OC)c1,n,n,n,n,n,n
Cc1cc(C(=O)COC(=O)c2ccc(N)cc2)c(C)n1-c1c(C)n(C)n(-c2ccccc2)c1=O,n,n,u,n,n,n
COc1cc(-c2nnc3sc(-c4ccncc4)nn23)cc(OC)c1OC,11.9µM,x,x,n,n,n
SMILES,PLK1 PBD block,KAT2A inh,BAZ2B block,HP1b binding inh,JMJD2A Tudor,PI5P4Ka inh
CC(C)C[C@@H](CNCC(=O)[C@H](CC(C)C)NC(=O)c1[nH]cnc1C(=O)N[C@@H](C)CN)NC(=O)c1nc[nH]c1C(=O)N[C@@H](CC(=O)O)C(=O)O,u,x,x,n,50µM,u
COc1ccc(/C=C2\C(=O)NC(=O)c3ccccc32)cc1OC,4.7µM,x,x,n,n,n
O=C(CNC1CCCCCC1)Nc1ccccc1N1CCCCC1,n,n,u,u,1.4µM,n
CC(=O)NS(=O)(=O)c1ccc2c(c1)C(=O)c1cc(S(=O)(=O)NC(C)=O)ccc1-2,n,n,n,n,n,n
COc1ccc(NC(=O)c2cc3c(C)nn(-c4ccccc4)c3s2)c(OC)c1,x,n,n,n,n,x
CC1CN(C(=O)Cn2cc(S(=O)(=O)CC(=O)N3CCOCC3)c3ccccc32)CC(C)O1 (centres undefined),n,n,n,n,n,n
N[C@H](COP(=O)(O)O)C(=O)O,x,n,x,x,x,x
COc1ccc(OCCCC(=O)Nc2ccc(S(=O)(=O)N3CCOCC3)cc2)cc1,n,n,n,n,n,n
NC(=O)c1cc2ccccc2oc1=NCc1ccccc1,n,n,n,n,u,n
CC(C)c1c(Cl)c(O)c(-c2ccccc2)c(=O)n1-c1ccc(F)cc1,n,n,n,n,20µM,n
COc1cc(/C=C(\C#N)c2nc3ccc(C)cc3[nH]2)c([N+](=O)[O-])cc1OC,n,n,n,n,n,n
CCN(CC)c1ccc(Nc2cc3n(c(=O)n2)CCc2cc(OC)c(OC)cc2-3)cc1,n,n,22µM,u,45µM,n
CC(C)c1ccc(C2/C(=C(/O)c3ccc(F)cc3)C(=O)C(=O)N2CCCN2CCOCC2)cc1 (centres undefined),n,n,u,n,n,n
C/C(=N\NC(=O)COc1ccccc1-c1ccccc1)c1ccccn1,n,n,56µM,n,n,n
CCOC(=O)C(NC(C)=O)(Nc1ccc(S(=O)(=O)Nc2ncccn2)cc1)C(F)(F)F (centres undefined),30µM,n,n,n,u,n
CCOC(=O)c1ccc(NC(=O)N2CCN(Cc3cccc(F)c3)CC2)cc1,n,n,n,n,n,x
O=C1C=C(Nc2ccc(O)cc2)C(=O)c2ccccc21,n,n,28µM,n,u,u
CCOC(=O)c1c(C)[nH]c(C(=O)O)c1C,n,n,u,n,n,n
O=C(Cn1cc(F)c(=O)[nH]c1=O)NCCO,5.3µM,n,x,n,n,n
CN(C)S(=O)(=O)c1cccc(NC(=S)Nc2cccc3cnccc23)c1,17µM,n,n,u,n,u
CCCN1C(=O)C(Cc2nc3ccccc3c(=O)n2-c2cccc(C)c2)c2ccccc21 (centres undefined),x,n,n,n,n,x
CCOC(=O)C1=C(C)N(CCCCCC(=O)O)C(=O)NC1c1cccc([N+](=O)[O-])c1 (centres undefined),n,n,n,n,n,n
O=C(O)Cc1ccc(-n2cccc2)cc1,u,u,8.91µM,25.1µM,39.8µM,n
COC(=O)c1ccc(COC(=O)C2CCN(S(=O)(=O)c3ccc(C)c(C)c3)CC2)o1,n,n,n,n,n,n
COc1cc(C)ccc1OCCOc1c(Cl)cc(Cl)cc1Cl,n,n,n,n,n,n
